Data published in PubChem BioAssay (Tox21).
“And” between values parts separate entries of the source, which are not always exact repeats. Equal values may be shown once. Results filed as inconclusive are left out. Entries that show only a call come without a potency. Where a structure was tested more than once in an assay, its records may differ in their call. The source made the active and inactive calls. Unless noted, the call rests on the fitted dose curve; in most records, active means well fitted curve in the direction sought with a large enough effect in the repeat runs; inconclusive means weak or mixed curves; inactive means no such curve, though single readings can be large; an effect the other way counts as inactive or inconclusive.

How the values were obtained:
[1] = molecular target: Progesterone receptor (Homo sapiens) (UniProt P06401); experiment: qHTS assay to identify small molecule agonists of the progesterone receptor (PR) signaling pathway (AID 1346784; calls by dose curve; further: nearly all actives have a fitted effect of over 30% in size)
How it was run: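 Beta-lactamase reporter read-out: after 16 hr compound treatment at 37C and a further 2 hr at room temperature with LiveBLAzer B/G FRET substrate, fluorescence was measured in PR-UAS-bla HEK 293T cells grown in 2% charcoal-stripped serum.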

[2] = molecular target: Progesterone receptor (Homo sapiens) (UniProt P06401); experiment: qHTS assay to identify small molecule antagonists of the progesterone receptor (PR) signaling pathway (AID 1346795; active means well fitted inhibition curve with a large enough effect in the signal ratio in the repeat runs, not every such curve was filed as active; the % refers to the signal ratio; further: potency means the concentration at half of the fitted maximal effect)
How it was run: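 Read-out is fluorescence from the LiveBLAzer B/G FRET substrate, cleaved by a UAS-controlled beta-lactamase in PR-UAS-bla HEK293T cells after 16 hr exposure to compound plus 1 nM promegestone (final), followed by 2 hr at room temperature.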

[3] = qHTS assay to identify small molecule antagonists of the progesterone receptor (PR) signaling pathway - cell viability counter screen (AID 1346798);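 further: HEK293T PR-UAS-bla cells stimulated with the agonist R5020; series mostly up to about 92 µM; nearly all actives have a fitted effect of over 50% in size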
How it was run: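 HEK293T PR-UAS-bla, 2% charcoal-stripped FBS; 4 hr pre-plate; cpd + R5020, 16 h 37C; LiveBLAzer read first; then CellTiter-Glo 30 min RT, luminescence.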

[4] = qHTS assay to identify small molecule agonists of the progesterone receptor (PR) signaling pathway - cell viability counter screen (AID 1346799; calls by dose curve; further: nearly all actives have a fitted effect of over 45% in size)
How it was run: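 Luminescence from CellTiter-Glo, added after the beta-lactamase FRET read in the same wells, gave cytotoxicity in PR-UAS-bla HEK293T cells treated with compounds for 16 hr at 37C.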

[5] = qHTS assay to identify small molecule antagonists of the TGF-beta/Smad signaling pathway - cell viability counter screen (AID 1346824); further: nearly all actives have a fitted effect of over 50% in size
How it was run: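 Cytotoxicity counter-screen run in the same wells as the beta-lactamase Smad reporter read: CellTiter-Glo luminescence after 30 min at room temperature. HEK 293T SBE-bla cells had 5 hr compound exposure at 37 C with TGF-beta1 (0.25 ng/mL stock).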

[6] = qHTS assay to identify small molecule agonists of the TGF-beta/Smad signaling pathway - cell viability counter screen (AID 1346829); further: top concentration of the series differs between compounds; nearly all actives have a fitted effect of over 45% in size
How it was run: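 Same-well cytotoxicity: CellTiter-Glo added after the 2 hr room-temperature beta-lactamase substrate step, luminescence measured 30 min later; cells had 5 hr of compound at 37 C.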

[7] = qHTS assay to identify small molecule agonists of the TGF-beta/Smad signaling pathway (AID 1346859; active means well fitted activation curve with a large enough effect in the signal ratio in the repeat runs, not every such curve was filed as active; the % refers to the signal ratio; further: series mostly up to about 77 µM)
How it was run: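 SBE-bla HEK 293T, 4,000 cells/well, plated o/n; cpd in DMSO, 5 hr, 37 C/5% CO2; B/G FRET substrate 2 hr RT; ex 405, em 460/530 nm.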

[8] = Human pregnane X receptor (PXR) small molecule agonists, qHTS cell viability counter screen (AID 1346977); further: nearly all actives have a fitted effect of over 50% in size
How it was run: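 PXR-Luc HepG2, 2,000 cells/well, 5% charcoal-stripped FBS; 5hr settle; cpd 24hr, 37C/5% CO2; CellTiter-Fluor at 23hr, read 1hr later (fluorescence).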

[9] = Caspase-3/7 induction in HepG2 cells by small molecules, qHTS assay (AID 1346978); further: nearly all actives have a fitted effect of over 15% in size
How it was run: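 Caspase-3/7 induction was measured by Caspase-Glo 3/7 luminescence (30 min, room temperature) after a 17 hr compound exposure of wild-type HepG2 cells seeded at 2,000 per well and pre-incubated 5 hr.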

[10] = Caspase-3/7 induction in CHO-K1 cells by small molecules, qHTS cell viability counter screen (AID 1346979); further: nearly all actives have a fitted effect of over 35% in size
How it was run: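 Cells (CHO-K1, wild type) are plated at 1,500 per well and incubated 5hr. Test compounds in DMSO are then pinned in, followed by 16hr at 37C and 5% CO2. Viability is read by CellTiter-Fluor fluorescence after 1hr.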

[11] = Caspase-3/7 induction in CHO-K1 cells by small molecules, qHTS assay (AID 1346980); further: nearly all actives have a fitted effect of over 15% in size
How it was run: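 Luminescent Caspase-Glo 3/7 read (30min, room temperature) quantified apoptosis induction. Cells were wild-type CHO-K1, treated with compound for 17hr at 37 C and 5% CO2.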

[12] = Caspase-3/7 induction in HepG2 cells by small molecules, qHTS cell viability counter screen (AID 1346981); further: series mostly up to about 92 µM; nearly all actives have a fitted effect of over 30% in size
How it was run: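 Wild-type HepG2 cells (2,000/well) were allowed to settle for 5 hr at 37 C, 5% CO2, then dosed with compounds in DMSO by pin transfer. After 16 hr at 37 C, CellTiter-Fluor was added and fluorescence read 1 hr later.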

[13] = molecular target: Nuclear receptor subfamily 1 group I member 2 (Homo sapiens) (UniProt O75469); experiment: Human pregnane X receptor (PXR) small molecule agonists, qHTS assay (AID 1346982); further: nearly all actives have a fitted effect of over 35% in size
How it was run: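 PXR-Luc HepG2 cells (CYP3A4 promoter-driven luciferase) were seeded in medium with 5% charcoal-stripped FBS, left 5 hr at 37 C, then exposed to compounds in DMSO for 24 hr. Luminescence was read after ONE-Glo addition.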

[14] = molecular target: Nuclear receptor subfamily 1 group I member 2 (Rattus norvegicus) (UniProt Q9R1A7); experiment: Rat pregnane X receptor (rPXR) activation by small molecules, qHTS assay (AID 1346983); details: rPXR luciferase reporter cells, One-Glo luminescence, 24 h; max activation: stronger effect = higher value; further: nearly all actives have a fitted effect of over 20% in size
How it was run: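 Luminescent readout (One-Glo luciferase, 30 min room temperature) followed 24 hr compound treatment at 37 C of rPXR cells plated 2,000 per well and preincubated 5hr; qHTS format with compounds delivered in DMSO.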

[15] = molecular target: Nuclear receptor subfamily 1 group I member 2 (Homo sapiens) (UniProt O75469); experiment: Human pregnane X receptor (PXR) activation by small molecules, qHTS assay (AID 1346985); further: nearly all actives have a fitted effect of over 40% in size
How it was run: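 DPX-2 cells (HepG2 co-transfected with a PXR response element and a CYP3A4-promoter luciferase construct) were seeded at 2,000 per well, rested 5 hr at 37C, then exposed to DMSO-dissolved compounds for 24 hr. Activation was read as luciferase luminescence.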

[16] = molecular target: Cytochrome P450 2D6 (Homo sapiens) (UniProt P10635); experiment: Cytochrome P450 Family 2 Subfamily D Member 6 (CYP2D6) small molecule antagonists: luciferase reporter qHTS assay (AID 1671196); further: nearly all actives have a fitted effect of over 50% in size; further: potency means the concentration at half of the fitted maximal effect
How it was run: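 CYP2D6 enzyme–substrate mix was held with compound for 10 min at room temperature, then NADPH regeneration solution was added and the reaction ran 1 h at room temperature. Luciferin product was detected by luminescence after 20 min with detection reagent.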

[17] = molecular target: Cytochrome P450 2C19 (Homo sapiens) (UniProt P33261); experiment: Cytochrome P450 Family 2 Subfamily C Member 19 (CYP2C19) small molecule antagonists: luciferase reporter qHTS assay (AID 1671197); further: nearly all actives have a fitted effect of over 65% in size; further: potency means the concentration at half of the fitted maximal effect
How it was run: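 Quantitative high-throughput screen of the Tox21 library using CYP2C19 with proluciferin substrate. Reaction: NADPH regeneration, 37C, 1 h, after 10 min compound preincubation at room temperature. Readout: luminescence.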

[18] = molecular target: Cytochrome P450 2C9 (Homo sapiens) (UniProt P11712); experiment: Cytochrome P450 Family 2 Subfamily C Member 9 (CYP2C9) small molecule antagonists: luciferase reporter qHTS assay (AID 1671198); further: nearly all actives have a fitted effect of over 50% in size; further: potency means the concentration at half of the fitted maximal effect
How it was run: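 Enzyme-substrate mix preincubated with compound 10 min at room temperature; reaction started with NADPH regeneration solution, 1 h 37C. Luminescent luciferin product read after 20 min detection reagent.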

[19] = molecular target: Thyrotropin-releasing hormone receptor (Homo sapiens) (UniProt P34981); experiment: qHTS assay to identify small molecule antagonists of the thyrotropin-releasing hormone receptor (TRHR) signaling pathway (AID 1346877; active means well fitted inhibition curve with a large enough effect in the repeat runs, not every such curve was filed as active; further: series mostly up to about 51 µM)
How it was run: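 TRHR-expressing HEK293 cells were seeded, cultured 18 h at 37 °C, then loaded with calcium dye for 2 h. Compounds were pre-incubated 5 min at room temperature before 1 nM TRH (final) was added, and kinetic fluorescence was recorded for 3 min.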

[20] = molecular target: Thyrotropin-releasing hormone receptor (Homo sapiens) (UniProt P34981); experiment: qHTS assay to identify small molecule agonists of the thyrotropin-releasing hormone receptor (TRHR) signaling pathway (AID 1346891; calls by dose curve; further: series mostly up to about 58 µM)
How it was run: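 Intracellular calcium rise, read as fluorescence every second for 3 min, served as the agonist signal in dye-loaded HEK293 cells expressing TRHR; each compound ran at 15 concentrations in triplicate.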

Cytochrome P450 2C9 (Homo sapiens), sequence (P11712 whole entry, looked up): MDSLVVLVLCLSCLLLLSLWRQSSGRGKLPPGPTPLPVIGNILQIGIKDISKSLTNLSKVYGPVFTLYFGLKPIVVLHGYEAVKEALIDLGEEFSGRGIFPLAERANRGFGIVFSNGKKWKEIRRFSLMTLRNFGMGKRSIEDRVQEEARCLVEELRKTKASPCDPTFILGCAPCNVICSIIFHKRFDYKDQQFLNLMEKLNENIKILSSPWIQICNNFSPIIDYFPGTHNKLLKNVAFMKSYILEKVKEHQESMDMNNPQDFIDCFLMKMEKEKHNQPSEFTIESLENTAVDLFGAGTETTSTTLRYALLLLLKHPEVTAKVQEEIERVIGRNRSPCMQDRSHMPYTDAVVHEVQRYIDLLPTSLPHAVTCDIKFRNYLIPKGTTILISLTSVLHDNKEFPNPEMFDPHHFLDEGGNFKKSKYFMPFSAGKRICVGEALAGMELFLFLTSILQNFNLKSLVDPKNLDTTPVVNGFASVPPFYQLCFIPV
Progesterone receptor (Homo sapiens), sequence (P06401 whole entry, looked up): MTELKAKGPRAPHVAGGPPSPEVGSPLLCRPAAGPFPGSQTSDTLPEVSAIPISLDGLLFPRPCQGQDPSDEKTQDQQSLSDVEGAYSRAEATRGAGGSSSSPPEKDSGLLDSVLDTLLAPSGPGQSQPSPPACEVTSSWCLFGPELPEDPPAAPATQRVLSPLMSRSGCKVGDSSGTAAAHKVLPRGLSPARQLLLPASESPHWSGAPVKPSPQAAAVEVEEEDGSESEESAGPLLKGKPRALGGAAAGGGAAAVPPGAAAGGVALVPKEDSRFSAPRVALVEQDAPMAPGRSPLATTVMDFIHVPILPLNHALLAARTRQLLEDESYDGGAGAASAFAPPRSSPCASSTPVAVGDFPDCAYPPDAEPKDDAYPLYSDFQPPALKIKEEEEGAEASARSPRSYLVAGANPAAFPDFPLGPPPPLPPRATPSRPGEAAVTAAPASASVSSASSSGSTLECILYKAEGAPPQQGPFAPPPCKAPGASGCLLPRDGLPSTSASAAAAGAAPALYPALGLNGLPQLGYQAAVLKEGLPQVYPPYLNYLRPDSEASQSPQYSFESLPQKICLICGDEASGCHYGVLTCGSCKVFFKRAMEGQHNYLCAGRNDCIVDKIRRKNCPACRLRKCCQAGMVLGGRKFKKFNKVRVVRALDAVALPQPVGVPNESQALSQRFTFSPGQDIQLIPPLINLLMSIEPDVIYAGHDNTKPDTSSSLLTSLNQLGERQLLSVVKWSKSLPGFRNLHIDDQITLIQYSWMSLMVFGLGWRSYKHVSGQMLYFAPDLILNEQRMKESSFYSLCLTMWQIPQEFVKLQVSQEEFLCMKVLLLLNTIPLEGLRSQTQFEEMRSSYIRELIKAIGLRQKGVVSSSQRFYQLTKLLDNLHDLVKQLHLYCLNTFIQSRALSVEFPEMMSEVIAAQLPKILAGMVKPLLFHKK
Nuclear receptor subfamily 1 group I member 2 (Homo sapiens), sequence (O75469 whole entry, looked up): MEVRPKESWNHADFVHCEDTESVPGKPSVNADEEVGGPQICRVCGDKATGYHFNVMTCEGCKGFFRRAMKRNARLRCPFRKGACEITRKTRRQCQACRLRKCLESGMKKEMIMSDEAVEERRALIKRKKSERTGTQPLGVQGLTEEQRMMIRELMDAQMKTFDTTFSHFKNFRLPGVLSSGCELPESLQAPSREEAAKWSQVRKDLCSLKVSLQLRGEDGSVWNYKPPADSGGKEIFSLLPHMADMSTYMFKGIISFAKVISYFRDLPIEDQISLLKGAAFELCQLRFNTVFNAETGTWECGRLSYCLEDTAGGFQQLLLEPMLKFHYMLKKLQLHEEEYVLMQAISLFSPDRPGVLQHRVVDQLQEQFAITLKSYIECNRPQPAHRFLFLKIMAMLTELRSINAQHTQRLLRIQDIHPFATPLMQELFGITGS
Nuclear receptor subfamily 1 group I member 2 (Rattus norvegicus), sequence (Q9R1A7 whole entry, looked up): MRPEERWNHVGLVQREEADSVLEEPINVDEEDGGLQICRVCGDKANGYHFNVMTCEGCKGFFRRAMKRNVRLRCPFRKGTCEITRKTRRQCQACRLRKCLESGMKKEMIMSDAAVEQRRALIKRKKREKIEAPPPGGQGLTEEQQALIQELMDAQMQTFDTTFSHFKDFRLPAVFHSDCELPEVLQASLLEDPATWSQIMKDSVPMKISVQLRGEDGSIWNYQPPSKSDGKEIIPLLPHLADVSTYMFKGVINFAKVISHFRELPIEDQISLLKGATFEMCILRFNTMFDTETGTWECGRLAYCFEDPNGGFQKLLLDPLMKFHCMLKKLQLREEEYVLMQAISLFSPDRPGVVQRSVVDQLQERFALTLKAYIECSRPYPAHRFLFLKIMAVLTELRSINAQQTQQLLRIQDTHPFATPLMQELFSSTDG
Cytochrome P450 2C19 (Homo sapiens), sequence (P33261 whole entry, looked up): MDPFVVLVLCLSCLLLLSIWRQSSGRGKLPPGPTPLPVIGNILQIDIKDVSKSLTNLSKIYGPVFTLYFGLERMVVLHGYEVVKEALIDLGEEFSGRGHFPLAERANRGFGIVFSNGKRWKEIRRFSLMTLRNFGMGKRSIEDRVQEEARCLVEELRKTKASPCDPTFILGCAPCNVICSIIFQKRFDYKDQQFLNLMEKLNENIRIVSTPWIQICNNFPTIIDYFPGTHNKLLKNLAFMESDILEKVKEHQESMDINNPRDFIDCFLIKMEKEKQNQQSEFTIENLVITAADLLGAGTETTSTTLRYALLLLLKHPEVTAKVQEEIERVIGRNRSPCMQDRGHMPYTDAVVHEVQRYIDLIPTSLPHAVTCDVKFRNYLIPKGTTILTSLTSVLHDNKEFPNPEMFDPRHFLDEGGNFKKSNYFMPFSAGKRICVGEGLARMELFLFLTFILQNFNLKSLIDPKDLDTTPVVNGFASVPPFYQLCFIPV
Thyrotropin-releasing hormone receptor (Homo sapiens), sequence (P34981 whole entry, looked up): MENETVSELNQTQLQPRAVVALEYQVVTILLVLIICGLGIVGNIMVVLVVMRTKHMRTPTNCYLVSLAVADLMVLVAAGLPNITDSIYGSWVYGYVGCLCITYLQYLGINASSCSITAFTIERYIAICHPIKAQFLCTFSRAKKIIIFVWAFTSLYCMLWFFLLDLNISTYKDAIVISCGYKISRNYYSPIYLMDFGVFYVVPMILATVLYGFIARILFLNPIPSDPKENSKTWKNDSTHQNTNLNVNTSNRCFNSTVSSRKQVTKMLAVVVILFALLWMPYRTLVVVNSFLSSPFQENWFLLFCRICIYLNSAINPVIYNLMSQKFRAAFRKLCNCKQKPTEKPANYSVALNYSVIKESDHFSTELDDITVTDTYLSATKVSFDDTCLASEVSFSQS
Cytochrome P450 2D6 (Homo sapiens), sequence (P10635 whole entry, looked up): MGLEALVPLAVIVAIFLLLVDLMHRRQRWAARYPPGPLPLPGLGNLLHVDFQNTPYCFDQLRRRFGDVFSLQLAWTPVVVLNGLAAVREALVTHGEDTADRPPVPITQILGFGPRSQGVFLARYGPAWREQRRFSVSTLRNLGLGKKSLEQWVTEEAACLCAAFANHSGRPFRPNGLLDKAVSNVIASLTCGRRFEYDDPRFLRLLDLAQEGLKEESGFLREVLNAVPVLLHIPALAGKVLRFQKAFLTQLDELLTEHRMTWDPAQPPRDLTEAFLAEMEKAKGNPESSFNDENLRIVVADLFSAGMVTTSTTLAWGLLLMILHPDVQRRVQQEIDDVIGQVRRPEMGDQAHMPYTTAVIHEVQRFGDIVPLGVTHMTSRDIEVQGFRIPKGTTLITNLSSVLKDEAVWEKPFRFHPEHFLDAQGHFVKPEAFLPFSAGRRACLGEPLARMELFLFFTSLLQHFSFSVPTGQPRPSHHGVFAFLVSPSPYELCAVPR

SMILES	Potency [1]	Potency [2]	Potency [3]	Potency [4]	Potency [5]	Potency [6]	outcome [7]	Potency [8]	Potency [9]	Potency [10]	outcome [11]	Potency [12]	Potency [13]	max activation [14]	Potency [15]	Potency [16]	Potency [17]	Potency [18]	outcome [19]	Potency [20]
CCCCC/C(C=O)=C\c1ccccc1	inactive	inactive	inactive	inactive	inactive	inactive	inactive	inactive	inactive	inactive	inactive	inactive	inactive	-0.992% (inactive)	inactive	63.4 µM (active) and inactive	35.6 µM (active) and 39.9 µM (active) and inactive	39.9 µM (active)	–	–
O=C(OCc1ccccc1)c1ccccc1	inactive	inactive	inactive	inactive	inactive	inactive	inactive	inactive	inactive	inactive	inactive	inactive	inactive	0.688% (inactive)	inactive	inactive	31.8 µM (active) and 39.9 µM (active) and 17.4 µM (active)	40 µM (active) and 63.3 µM (active)	–	–
N[C@@H](Cc1c[nH]c2ccc(O)cc12)C(=O)O	–	inactive	inactive	inactive	inactive	inactive	inactive	inactive	inactive	inactive	inactive	inactive	inactive	-0.341% (inactive)	inactive	34.6 µM (active)	inactive	27.5 µM (active) and 34.7 µM (active)	inactive	inactive
CN/C(=C\[N+](=O)[O-])NCCSCc1ccc(CN(C)C)o1	–	inactive	inactive	inactive	inactive	inactive	inactive	inactive	inactive	inactive	inactive	inactive	inactive	–	–	inactive	inactive	inactive	inactive	inactive
OC[C@@H](O)[C@@H](O)[C@H](O)[C@H](O)CO	inactive	inactive	inactive	inactive	inactive	inactive	inactive	inactive	inactive	inactive	inactive	inactive	inactive	-0.524% (inactive)	inactive	inactive	inactive	inactive and 89.4 µM (active)	–	–
C[C@]12CC[C@@H]3c4ccc(O)cc4C[C@@H](CCCCCCCCCS(=O)CCCC(F)(F)C(F)(F)F)[C@H]3[C@@H]1CC[C@@H]2O (stereo partly specified)	inactive	1.72 µM (active)	inactive	inactive	inactive	inactive	inactive	inactive	inactive	–	inactive	inactive	–	–	–	inactive	7.1 µM (active) and 10.5 µM (active) and 6.92 µM (active)	2.83 µM (active) and 3.32 µM (active) and 2.75 µM (active)	inactive	inactive
